# Test results as given in paper PMC12350791.
# Experiments:
# Experiment in all cases: cross-linking mass spectrometry
# Conditions in all cases: DSBSO, in cells or nuclear extract, not told apart
# SEPTIN11 = SEPTIN11 (UniProt Q9NVA2)
# SEPTIN2 = SEPTIN2 (UniProt Q15019)
# SERBP1 = SERBP1 (UniProt Q8NC51)
# USP39 = USP39 (UniProt Q53GS9)
# SPG11 = SPG11 (UniProt Q96JI7)
# VPS35 = VPS35 (UniProt Q96QK1)
# SF3A1 = SF3A1 (UniProt Q15459)
# YWHAZ = YWHAZ (UniProt P63104)
# STAT5B = STAT5B (UniProt P51692)
# UBE2I = UBE2I (UniProt P63279)
# SF1 = SF1 (UniProt Q15637)
# SF3B2 = SF3B2 (UniProt Q13435)
# Chain of SF3B2 (Q13435 whole entry): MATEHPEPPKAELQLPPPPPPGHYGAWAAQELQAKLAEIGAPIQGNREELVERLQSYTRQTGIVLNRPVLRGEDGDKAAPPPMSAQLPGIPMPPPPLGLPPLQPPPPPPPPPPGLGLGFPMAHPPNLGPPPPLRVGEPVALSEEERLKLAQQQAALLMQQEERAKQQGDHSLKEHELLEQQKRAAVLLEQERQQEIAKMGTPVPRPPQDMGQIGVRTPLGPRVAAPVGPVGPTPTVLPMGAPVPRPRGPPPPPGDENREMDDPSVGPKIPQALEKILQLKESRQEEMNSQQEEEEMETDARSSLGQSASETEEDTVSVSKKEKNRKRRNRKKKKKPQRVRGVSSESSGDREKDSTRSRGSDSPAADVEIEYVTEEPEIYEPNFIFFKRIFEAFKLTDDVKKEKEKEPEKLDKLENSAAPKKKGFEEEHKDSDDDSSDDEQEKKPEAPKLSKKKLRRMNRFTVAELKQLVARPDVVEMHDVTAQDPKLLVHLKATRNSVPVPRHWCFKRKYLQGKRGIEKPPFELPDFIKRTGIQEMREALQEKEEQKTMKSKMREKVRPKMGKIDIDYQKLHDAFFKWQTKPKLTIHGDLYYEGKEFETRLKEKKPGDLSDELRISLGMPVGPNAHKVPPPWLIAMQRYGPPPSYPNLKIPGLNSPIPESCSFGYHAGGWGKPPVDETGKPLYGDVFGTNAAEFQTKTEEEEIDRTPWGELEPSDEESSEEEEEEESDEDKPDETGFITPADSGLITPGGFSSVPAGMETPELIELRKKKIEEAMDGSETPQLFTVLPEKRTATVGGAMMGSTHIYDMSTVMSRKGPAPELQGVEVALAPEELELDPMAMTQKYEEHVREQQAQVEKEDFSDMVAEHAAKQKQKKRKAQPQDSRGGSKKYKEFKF
# SF3B3 = SF3B3 (UniProt Q15393)
# Chain of SF3B3 (Q15393 whole entry): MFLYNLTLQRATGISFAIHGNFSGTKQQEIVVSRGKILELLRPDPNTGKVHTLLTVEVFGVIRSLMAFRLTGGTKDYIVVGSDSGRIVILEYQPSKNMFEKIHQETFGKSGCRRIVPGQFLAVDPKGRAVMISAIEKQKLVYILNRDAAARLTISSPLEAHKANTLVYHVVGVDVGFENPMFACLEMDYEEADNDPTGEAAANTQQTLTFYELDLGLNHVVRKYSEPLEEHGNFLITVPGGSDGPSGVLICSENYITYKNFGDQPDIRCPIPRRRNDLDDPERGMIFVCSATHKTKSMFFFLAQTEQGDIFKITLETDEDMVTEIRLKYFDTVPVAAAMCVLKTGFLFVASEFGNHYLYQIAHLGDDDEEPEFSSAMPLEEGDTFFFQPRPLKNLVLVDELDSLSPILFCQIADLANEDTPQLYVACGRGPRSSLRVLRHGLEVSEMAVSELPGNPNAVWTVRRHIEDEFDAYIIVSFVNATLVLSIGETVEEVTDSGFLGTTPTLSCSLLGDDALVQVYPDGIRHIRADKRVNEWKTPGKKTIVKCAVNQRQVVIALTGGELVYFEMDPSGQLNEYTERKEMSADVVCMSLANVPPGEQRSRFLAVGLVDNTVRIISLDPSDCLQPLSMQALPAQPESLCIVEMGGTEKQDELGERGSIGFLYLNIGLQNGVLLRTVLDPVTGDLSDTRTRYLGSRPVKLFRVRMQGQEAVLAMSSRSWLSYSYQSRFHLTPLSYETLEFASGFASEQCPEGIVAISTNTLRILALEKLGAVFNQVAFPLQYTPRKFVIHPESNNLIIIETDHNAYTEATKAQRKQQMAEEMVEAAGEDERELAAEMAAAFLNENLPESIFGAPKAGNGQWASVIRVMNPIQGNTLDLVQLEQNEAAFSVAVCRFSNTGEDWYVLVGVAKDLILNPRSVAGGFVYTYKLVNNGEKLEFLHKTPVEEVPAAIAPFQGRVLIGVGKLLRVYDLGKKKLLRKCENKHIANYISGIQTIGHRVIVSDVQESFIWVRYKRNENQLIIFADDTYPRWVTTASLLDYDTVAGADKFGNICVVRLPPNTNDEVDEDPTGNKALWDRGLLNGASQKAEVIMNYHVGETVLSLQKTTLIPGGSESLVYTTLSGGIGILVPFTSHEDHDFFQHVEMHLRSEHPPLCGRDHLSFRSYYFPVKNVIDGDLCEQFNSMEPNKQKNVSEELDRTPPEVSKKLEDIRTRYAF
# YWHAG = YWHAG (UniProt P61981)
# SPC25 = SPC25 (UniProt Q9HBM1)
# TMED2 = TMED2 (UniProt Q15363)
# TMED4 = TMED4 (UniProt Q7Z7H5)
# Chain of TMED4 (Q7Z7H5 whole entry): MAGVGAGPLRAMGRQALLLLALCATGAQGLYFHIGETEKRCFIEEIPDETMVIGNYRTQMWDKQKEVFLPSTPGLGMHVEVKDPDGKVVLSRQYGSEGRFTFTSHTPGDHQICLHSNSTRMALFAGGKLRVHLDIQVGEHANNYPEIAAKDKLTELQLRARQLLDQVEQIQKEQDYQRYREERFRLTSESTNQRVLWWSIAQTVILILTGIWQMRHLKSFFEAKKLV
# TMED7 = TMED7 (UniProt Q9Y3B3)
# TMED9 = TMED9 (UniProt Q9BVK6)
# VIRMA = VIRMA (UniProt Q69YN4)
# TXLNG = TXLNG (UniProt Q9NUQ3)
# THRAP3 = THRAP3 (UniProt Q9Y2W1)
# THOC1 = THOC1 (UniProt Q96FV9)
# ZC3H4 = ZC3H4 (UniProt Q9UPT8)
# TSNAX = TSNAX (UniProt Q99598)
# THOC3 = THOC3 (UniProt Q96J01)
# THOC7 = THOC7 (UniProt Q6I9Y2)
# YWHAB = YWHAB (UniProt P31946)
# YWHAH = YWHAH (UniProt Q04917)
# UQCRC2 = UQCRC2 (UniProt P22695)
# SMC4 = SMC4 (UniProt Q9NTJ3)
# SNU13 = SNU13 (UniProt P55769)
# UXT = UXT (UniProt Q9UBK9)
# SNRPD1 = SNRPD1 (UniProt P62314)
# STK24 = STK24 (UniProt Q9Y6E0)
# SNRPD3 = SNRPD3 (UniProt P62318)
# SYMPK = SYMPK (UniProt Q92797)
# Chain of TMED10, P49755 (P49755 whole entry): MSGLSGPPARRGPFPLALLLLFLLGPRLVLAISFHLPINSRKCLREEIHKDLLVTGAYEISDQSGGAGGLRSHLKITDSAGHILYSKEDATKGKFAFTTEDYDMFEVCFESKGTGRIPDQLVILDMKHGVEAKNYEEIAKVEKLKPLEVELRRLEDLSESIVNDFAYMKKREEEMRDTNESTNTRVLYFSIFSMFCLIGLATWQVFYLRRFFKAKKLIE
# Chain of THOC5, Q13769 (Q13769 whole entry): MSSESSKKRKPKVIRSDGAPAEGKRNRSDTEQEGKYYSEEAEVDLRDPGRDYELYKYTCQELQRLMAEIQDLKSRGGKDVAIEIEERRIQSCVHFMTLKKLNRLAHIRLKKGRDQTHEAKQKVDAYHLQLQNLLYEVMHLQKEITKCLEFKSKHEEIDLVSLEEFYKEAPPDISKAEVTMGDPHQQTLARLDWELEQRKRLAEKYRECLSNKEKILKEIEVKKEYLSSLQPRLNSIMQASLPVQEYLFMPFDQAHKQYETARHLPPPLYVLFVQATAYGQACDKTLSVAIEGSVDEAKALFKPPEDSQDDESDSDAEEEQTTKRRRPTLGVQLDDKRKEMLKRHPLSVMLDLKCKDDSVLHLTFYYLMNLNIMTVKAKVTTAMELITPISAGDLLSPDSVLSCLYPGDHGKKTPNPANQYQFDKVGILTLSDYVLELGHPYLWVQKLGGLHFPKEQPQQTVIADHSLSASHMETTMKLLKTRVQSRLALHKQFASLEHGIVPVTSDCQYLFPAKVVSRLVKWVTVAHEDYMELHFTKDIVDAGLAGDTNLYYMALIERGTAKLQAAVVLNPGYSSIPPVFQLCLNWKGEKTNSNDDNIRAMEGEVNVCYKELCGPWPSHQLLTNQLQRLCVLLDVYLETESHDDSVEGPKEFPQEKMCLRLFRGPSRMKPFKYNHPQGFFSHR
# Chain of YWHAZ (P63104 whole entry): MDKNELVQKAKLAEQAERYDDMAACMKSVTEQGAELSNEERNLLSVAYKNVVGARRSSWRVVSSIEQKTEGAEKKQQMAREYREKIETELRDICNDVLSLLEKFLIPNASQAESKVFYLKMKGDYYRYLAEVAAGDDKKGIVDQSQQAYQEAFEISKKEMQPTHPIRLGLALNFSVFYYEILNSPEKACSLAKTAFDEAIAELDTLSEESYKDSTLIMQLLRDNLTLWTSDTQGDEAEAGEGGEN
# Chain of SF3B2, Q13435 (Q13435 whole entry): as the sequence (Q13435 whole entry) above
# Chain of SF3A3, Q12874 (Q12874 whole entry): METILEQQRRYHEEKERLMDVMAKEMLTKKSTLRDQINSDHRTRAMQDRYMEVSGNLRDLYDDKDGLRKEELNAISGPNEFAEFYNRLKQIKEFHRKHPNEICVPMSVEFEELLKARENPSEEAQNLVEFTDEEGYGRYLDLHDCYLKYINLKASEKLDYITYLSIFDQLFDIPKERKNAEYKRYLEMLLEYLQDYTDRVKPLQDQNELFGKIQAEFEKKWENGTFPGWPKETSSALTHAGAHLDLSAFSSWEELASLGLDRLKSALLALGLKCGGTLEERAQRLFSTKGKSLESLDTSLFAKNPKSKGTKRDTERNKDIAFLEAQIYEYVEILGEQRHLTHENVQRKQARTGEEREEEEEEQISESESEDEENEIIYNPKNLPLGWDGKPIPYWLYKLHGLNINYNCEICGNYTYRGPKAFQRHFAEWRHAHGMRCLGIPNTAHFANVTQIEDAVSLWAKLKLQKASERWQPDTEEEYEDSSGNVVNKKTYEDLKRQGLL
# Chain of TMED2, Q15363 (Q15363 whole entry): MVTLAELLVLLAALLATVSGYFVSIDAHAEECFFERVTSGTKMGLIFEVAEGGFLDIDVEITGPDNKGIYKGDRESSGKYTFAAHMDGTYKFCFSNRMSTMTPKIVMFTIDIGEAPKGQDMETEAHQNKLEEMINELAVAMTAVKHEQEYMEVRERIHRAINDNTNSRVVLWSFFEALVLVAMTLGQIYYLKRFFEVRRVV
# Chain of SEPTIN6, Q14141 (Q14141 whole entry): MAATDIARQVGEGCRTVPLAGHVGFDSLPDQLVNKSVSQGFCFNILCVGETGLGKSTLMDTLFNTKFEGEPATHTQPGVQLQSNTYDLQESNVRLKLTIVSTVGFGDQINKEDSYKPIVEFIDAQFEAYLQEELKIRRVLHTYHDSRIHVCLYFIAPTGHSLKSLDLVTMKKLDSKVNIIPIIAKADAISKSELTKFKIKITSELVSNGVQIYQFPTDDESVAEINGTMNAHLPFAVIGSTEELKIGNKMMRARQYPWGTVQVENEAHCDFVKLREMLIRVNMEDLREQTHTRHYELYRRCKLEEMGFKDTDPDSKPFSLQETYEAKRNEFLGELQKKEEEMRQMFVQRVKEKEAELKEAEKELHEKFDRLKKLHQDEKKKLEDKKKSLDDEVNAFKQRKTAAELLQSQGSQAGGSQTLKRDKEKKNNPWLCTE
# Chain of PDCD10, Q9BUL8 (Q9BUL8 whole entry): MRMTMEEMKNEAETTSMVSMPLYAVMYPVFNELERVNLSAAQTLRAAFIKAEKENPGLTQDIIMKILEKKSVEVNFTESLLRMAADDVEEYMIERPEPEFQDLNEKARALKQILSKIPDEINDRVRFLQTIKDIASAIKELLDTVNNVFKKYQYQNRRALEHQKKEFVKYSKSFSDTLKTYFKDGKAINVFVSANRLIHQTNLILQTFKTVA
# Chain of YWHAZ, P63104 (P63104 whole entry): as the sequence (P63104 whole entry) above
substance,measurement,setting,value
"SEPTIN2, Q15019",cross-linked residues,SEPTIN11,K249 - K190
"SEPTIN6, Q14141",cross-linked residues,SEPTIN2,K191 - K249
"RPS12, P25398",cross-linked residues,SERBP1,K116 - K299
"EFTUD2, Q15029",cross-linked residues,USP39,K646 - K308
"RPS16, P62249",cross-linked residues,SPG11,K60 - K942
"VPS26A, O75436",cross-linked residues,VPS35,K30 - K44
"SF3A2, Q15428",cross-linked residues,SF3A1,K190 - K264
"YWHAG, P61981",cross-linked residues,YWHAZ,K77 - K9
"STAT5A, P42229",cross-linked residues,STAT5B,K86 - K86
"RANBP2, P49792",cross-linked residues,UBE2I,K2687 - K49
"IREB2, P48200",cross-linked residues,SF1,K530 - K169
"SF3A3, Q12874",cross-linked residues,SF3B2,K69 - K280
same,cross-linked residues,SF3B3,K496 - K974
"YWHAB, P31946",cross-linked residues,YWHAG,K87 - K10
"TBC1D9B, Q66K14",cross-linked residues,SPC25,K1066 - K90
"YWHAE, P62258",cross-linked residues,YWHAZ,K12 - K68
"TMED10, P49755",cross-linked residues,TMED2,K145 - K129
same,cross-linked residues,TMED4,K145 - K152
same,cross-linked residues,TMED7,K169 - K91
"TMED2, Q15363",cross-linked residues,TMED4,K129 - K152
same,cross-linked residues,TMED9,K129 - K160
"WTAP, Q15007",cross-linked residues,VIRMA,K268 - K399
"TXLNA, P40222",cross-linked residues,TXLNG,K216 - K191
"NDUFAF2, Q8N183",cross-linked residues,THRAP3,K57 - K668
"THOC7, Q6I9Y2",cross-linked residues,THOC1,K32 - S2
"WDR82, Q6UXN9",cross-linked residues,ZC3H4,K181 - K935
"TSN, Q15631",cross-linked residues,TSNAX,K219 - K269
"THOC5, Q13769",cross-linked residues,THOC3,K223 - K171
same,cross-linked residues,THOC7,K223 - K159
"YWHAQ, P27348",cross-linked residues,YWHAB,K85 - K11
"YWHAZ, P63104",cross-linked residues,YWHAH,K9 - K91
"COX5B, P10606",cross-linked residues,UQCRC2,K57 - K23
"NCAPH, Q15003",cross-linked residues,SMC4,K725 - K99
"SF3B1, O75533",cross-linked residues,SF3B2,K1292 - K486
"PRPF6, O94906",cross-linked residues,SNU13,K775 - K113
"PDRG1, Q9NUG6",cross-linked residues,UXT,K36 - K48
"SNRPB, P14678",cross-linked residues,SNRPD1,K54 - K44
"PDCD10, Q9BUL8",cross-linked residues,STK24,K70 - K347
"ZC3H13, Q5T200",cross-linked residues,VIRMA,K1535 - K576
"SF3B2, Q13435",cross-linked residues,SF3A1,K275 - K55
same,cross-linked residues,SF3B3,K486 - K965
"SNRPC, P09234",cross-linked residues,SNRPD3,K52 - K78
"CSTF2, P33240",cross-linked residues,SYMPK,K189 - K490
